# Laboratory results from PubChem BioAssay.
# “And” between values parts separate entries of the source, which are not always exact repeats. Equal values may be shown once. Records with an inconclusive call do not appear. The source holds several records for some structures; these can differ, active in one and inactive in another. The source made the active and inactive calls.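 Rule for the calls, unless noted: active = normalized viability below 100% at a tested concentration; inactive = the rest.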
# Experiments:
# [1] = viability loss in pontine glioma line – cell-based, SU-DIPG-XXV, MIPE5.0, CellTiter-Glo, qHTS, dose response (AID 1347065; cut-off not given, nearly all actives have AC50 up to about 26 µM;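 note: cells exposed to compound for 48 hours before ATP readout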); conditions: CellTiter-Glo ATP luminescence
# [2] = JHH-DIPG-1 glioma cell viability, MIPE5.0 library, CellTiter-Glo luminescence, qHTS (AID 1347067; cut-off not given, nearly all actives have AC50 up to about 26 µM;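 note: cells exposed to compound for 48 hours before readout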); conditions: JHH-DIPG-1 glioma viability, CellTiter-Glo ATP luminescence
# [3] = SU-DIPG-XXV glioma cell viability, MIPE5.0 library, qHTS (AID 1347068; cut-off not given, nearly all actives have IC50 up to about 30 µM;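 note: cells exposed to compound for 48 hours before viability readout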)
# [4] = sensitizers of A549 cells to miR-34 induction, primary screen, imaging, A549 dox-inducible miR-34, nuclei and caspase counts (AID 1347080;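 active = compounds whose cell count with miR-34 switched on is under 0.7 times the count with it off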); conditions: A549 miR-34 inducible, Hoechst nuclei count, 48 h
# [5] = molecular target: NAD(+) hydrolase SARM1 (Homo sapiens) (UniProt Q6SZW1); assay: SARM1 TIR NADase inhibitors, cell lysate, NAD-Glo luminescence (AID 1508614;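 active = compound whose remaining NAD level is above about 45 nM, limit read from the data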;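 note: higher remaining NAD means stronger inhibition of SARM1 NADase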); conditions: SAM-TIR HEK293T lysate NADase, at 1 µM, stronger effect = higher value
# [6] = molecular target: Mitogen-activated protein kinase 7 (Homo sapiens) (UniProt Q13164); assay: ERK5 transactivation activators in reporter cells, primary screen, cell-based, HTS (AID 1508626;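 active = luciferase signal above three times the same-plate solvent-only control wells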;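 note: luciferase driven by Gal4-ERK5 fusion binding five Gal4 sites before minimal TATA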); conditions: HeLa Gal4-ERK5 transactivation, 18 h, at 5 µM, stronger effect = higher value
# [7] = LFS_MB_P medulloblastoma growth inhibition, cell-based, chromothripsis tumors, cisplatin or BGB combos (AID 1671449; in the data active = inhibition above about 80%;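 note: cells exposed for 96 hours; 0% = vehicle DMSO and 100% = killing by high DMSO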); conditions: LFS_MB_P medulloblastoma cells
# [8] = HDN33 neuroblastoma growth inhibition, cell-based, chromothripsis tumors, cisplatin or BGB combos (AID 1671450; in the data active = inhibition above about 80%;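 note: cells exposed to compound for four days; 0% = vehicle DMSO and 100% = cell killing by high DMSO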); conditions: HDN33 neuroblastoma cells, stronger effect = higher value
# [9] = ICB984 medulloblastoma cell growth inhibition, synergistic combos for chromothripsis tumors, cisplatin or BGB combos (AID 1671451; call rule not given here;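 note: cells exposed for 96 hours before readout; 0% = vehicle DMSO and 100% = killing by high DMSO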); conditions: ICB984 medulloblastoma cells, drug combinations, stronger effect = higher value
# [10] = LFS_MB_1R medulloblastoma cell growth inhibition, synergistic combos for chromothripsis tumors, cisplatin or BGB combos (AID 1671452; in the data active = inhibition above about 80%;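 note: cells exposed for 96 hours before readout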); conditions: LFS_MB_1R medulloblastoma cells, stronger effect = higher value
# [11] = HTB85 osteosarcoma cell growth inhibition, synergistic combos for chromothripsis tumors, BGB or cisplatin IC20 combos (AID 1671453; in the data active = inhibition above about 80%;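 note: cells exposed for 96 hours before readout; 0% = vehicle DMSO and 100% = high DMSO killing control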); conditions: HTB85 osteosarcoma cells, drug combinations, stronger effect = higher value
# [12] = CRL2098 osteosarcoma cell growth inhibition, synergistic combos for chromothripsis tumors, BGB or cisplatin IC20 combos (AID 1671454; in the data active = inhibition above about 80%;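 note: cells exposed for 96 h before readout; 0% = vehicle DMSO and 100% = killing by high DMSO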); conditions: CRL2098 osteosarcoma cells, drug combinations, stronger effect = higher value
# [13] = HD-MB03 medulloblastoma cell growth inhibition, synergistic combos for chromothripsis tumors, BGB or cisplatin IC20 combos (AID 1671455; in the data active = inhibition above about 83%;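 note: 0% = vehicle DMSO and 100% = high DMSO as cytotoxic control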); conditions: HD-MB03 medulloblastoma cells, stronger effect = higher value
# [14] = SU-DIPG-VI glioma cell viability, MIPE4.0 library, CellTiter-Glo luminescence, qHTS (AID 1347066; cut-off not given, nearly all actives have AC50 up to about 30 µM;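 note: cells exposed to compound for 48 hours before readout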); conditions: CellTiter-Glo ATP luminescence
# [15] = modifiers of HSF1 nuclear foci, imaging, Selleck Cancer Library (AID 1347162; in the data active = plate-normalised HSF1 focus index below about 0.46); conditions: human cells, at 10 µM; SSMD: measured here: HSF1 foci SSMD mean; cell count: measured here: cell number; plate-normalised HSF1 focus index: stronger effect = lower value
# [16] = ovarian cancer cell viability with rucaparib, profiling panel, oncology-focused library, rucaparib conditional (AID 1508598); conditions: patient-derived ovarian cancer cells, CellTiter-Glo viability, 144 h, stronger effect = lower value
# [17] = viability rescue of complex I mutant cybrids, primary screen, cell-based, galactose medium, ATP luminescence (AID 1645843;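 active = z-score of at least 1.8 in each of two replicates, scored against plate mean and spread of sample wells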;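 note: positive z means more ATP and so rescue of galactose-driven cybrid death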); conditions: complex I mutant cybrid cells, 72 h, stronger effect = higher value
# [18] = measured here: combination with BGB IC40, at 0.05 µM
# Chain of NAD(+) hydrolase SARM1 (Homo sapiens) (Q6SZW1 whole entry, looked up, the tested form may be a part): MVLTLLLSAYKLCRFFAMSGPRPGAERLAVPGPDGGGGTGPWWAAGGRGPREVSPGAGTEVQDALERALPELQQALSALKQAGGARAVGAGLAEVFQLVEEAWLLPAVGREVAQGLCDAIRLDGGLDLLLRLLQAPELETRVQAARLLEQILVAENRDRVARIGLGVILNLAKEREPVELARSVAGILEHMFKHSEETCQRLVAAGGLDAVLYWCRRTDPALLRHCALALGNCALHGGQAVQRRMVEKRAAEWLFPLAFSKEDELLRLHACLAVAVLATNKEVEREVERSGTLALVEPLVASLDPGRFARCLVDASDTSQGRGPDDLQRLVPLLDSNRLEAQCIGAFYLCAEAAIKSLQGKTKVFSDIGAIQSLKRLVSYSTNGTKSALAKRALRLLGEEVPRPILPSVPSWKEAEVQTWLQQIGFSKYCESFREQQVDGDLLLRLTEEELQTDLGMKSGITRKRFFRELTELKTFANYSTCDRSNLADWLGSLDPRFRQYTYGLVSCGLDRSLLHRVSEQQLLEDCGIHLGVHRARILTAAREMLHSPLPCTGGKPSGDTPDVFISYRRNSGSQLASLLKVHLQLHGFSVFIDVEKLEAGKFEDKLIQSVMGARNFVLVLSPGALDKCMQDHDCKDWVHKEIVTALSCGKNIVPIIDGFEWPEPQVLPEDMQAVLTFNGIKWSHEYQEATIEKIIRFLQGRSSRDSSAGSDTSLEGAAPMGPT
# Chain of Mitogen-activated protein kinase 7 (Homo sapiens) (Q13164 whole entry, looked up, the tested form may be a part): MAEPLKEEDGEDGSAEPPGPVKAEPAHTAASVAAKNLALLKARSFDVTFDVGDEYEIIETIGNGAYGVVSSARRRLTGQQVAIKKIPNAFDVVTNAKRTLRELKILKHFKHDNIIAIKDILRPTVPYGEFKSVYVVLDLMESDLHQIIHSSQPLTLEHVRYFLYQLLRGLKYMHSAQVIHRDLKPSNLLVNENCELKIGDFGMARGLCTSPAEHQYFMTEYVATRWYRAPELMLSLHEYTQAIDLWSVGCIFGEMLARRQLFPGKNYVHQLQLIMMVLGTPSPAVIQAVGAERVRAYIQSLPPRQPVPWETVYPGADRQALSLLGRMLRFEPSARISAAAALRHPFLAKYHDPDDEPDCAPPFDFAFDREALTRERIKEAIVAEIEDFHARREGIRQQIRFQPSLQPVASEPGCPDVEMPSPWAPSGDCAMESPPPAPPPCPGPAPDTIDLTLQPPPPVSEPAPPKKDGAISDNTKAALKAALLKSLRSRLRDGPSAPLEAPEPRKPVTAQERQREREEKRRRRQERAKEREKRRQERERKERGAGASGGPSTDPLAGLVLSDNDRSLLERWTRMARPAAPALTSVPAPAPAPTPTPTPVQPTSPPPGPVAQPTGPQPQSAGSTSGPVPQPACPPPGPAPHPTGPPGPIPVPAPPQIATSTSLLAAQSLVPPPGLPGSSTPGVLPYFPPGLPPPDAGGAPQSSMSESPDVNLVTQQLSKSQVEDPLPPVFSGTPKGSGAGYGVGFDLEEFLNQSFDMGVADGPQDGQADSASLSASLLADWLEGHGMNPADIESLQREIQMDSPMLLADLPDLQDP
smiles,measurement,setting,value
Nc1nc(=S)c2[nH]cnc2[nH]1,AC50,[1],1.48 µM (active)
same,AC50,[2],1.05 µM (active)
same,IC50,[3],4.17 µM (active)
same,fold change,"[4]; stronger effect = lower value, cell number ratio, induced over uninduced",1.16 (inactive)
same,fold change,[4]; measured here: relative caspase fold change +Dox/-Dox,0.96
same,cell count,"[4]; measured here: total cells with miR-34 induction, stronger effect = lower value",1820
same,cell count,[4]; measured here: total cells without miR-34 induction,1580
same,remaining NAD,[5],10 nM (inactive)
same,luciferase signal,[6],52 AU (inactive)
same,inhibition,"[7]; at 0.5 µM, stronger effect = higher value",-26.3% (inactive)
same,inhibition,"[7]; measured here: combination with BGB IC20, at 0.005 µM",-7.21%
same,inhibition,"[7]; measured here: combination with BGB IC40, at 0.005 µM",-35.9%
same,inhibition,[7]; [18],-9.84%
same,inhibition,"[7]; measured here: combination with cisplatin, at 0.5 µM, stronger effect = higher value",-38.8%
same,inhibition,"[7]; measured here: combination with cisplatin, at 5 µM, stronger effect = higher value",-43.8%
same,inhibition,"[8]; BGB combo, at 5 µM",73.6%
same,inhibition,[8]; at 0.5 µM,33.6% (inactive)
same,inhibition,"[8]; cisplatin combo, at 5 µM",70.5%
same,inhibition,"[8]; measured here: with BGB IC20 combination, at 0.5 µM",23.3%
same,inhibition,"[8]; measured here: with cisplatin IC20 combination, at 0.5 µM",18.7%
same,inhibition,"[8]; single agent, at 5 µM",80.7%
same,inhibition,"[9]; BGB IC20 combo, at 0.005 µM",-12.4%
same,inhibition,"[9]; BGB IC40 combo, at 0.005 µM",-52.4%
same,inhibition,"[9]; BGB IC40 combo, at 0.05 µM",-32.5%
same,inhibition,[9]; at 0.5 µM,-36% (inactive)
same,inhibition,"[9]; cisplatin combo, at 0.05 µM",-37.7%
same,inhibition,"[9]; cisplatin combo, at 0.5 µM",-55.5%
same,inhibition,"[9]; cisplatin combo, at 5 µM",-19.8%
same,inhibition,"[9]; measured here: 5 uM single agent, at 5 µM",-9.37%
same,inhibition,[10]; at 0.5 µM,-22.2% (inactive)
same,inhibition,[10]; [18],5.91%
same,inhibition,"[10]; measured here: combination with cisplatin, at 0.5 µM",-61.3%
same,inhibition,"[10]; measured here: combination with cisplatin, at 5 µM",-34.3%
same,inhibition,[11]; at 0.5 µM,1.06% (inactive)
same,inhibition,"[11]; measured here: with BGB IC20, at 0.5 µM",3.8%
same,inhibition,"[11]; measured here: with BGB IC20, at 5 µM",46%
same,inhibition,"[11]; measured here: with cisplatin IC20, at 0.5 µM",-7.75%
same,inhibition,"[11]; measured here: with cisplatin IC20, at 5 µM",16.3%
same,inhibition,"[11]; single agent, at 5 µM",52.5%
same,inhibition,[12]; at 0.5 µM,-31.6% (inactive)
same,inhibition,"[12]; measured here: combination with BGB at IC20, at 0.5 µM",-18.7%
same,inhibition,"[12]; measured here: combination with cisplatin at IC20, at 0.5 µM",-26.5%
same,inhibition,[13]; at 0.5 µM,-3.75% (inactive)
same,inhibition,"[13]; measured here: combo with BGB at IC20, at 0.5 µM",-3.35%
same,inhibition,"[13]; measured here: combo with cisplatin at IC20, at 0.5 µM",-7.29%
Cc1ccc(NC(=O)c2ccc(CN3CCN(C)CC3)cc2)cc1Nc1nccc(-c2cccnc2)n1,AC50,[1],23.5 µM (active)
same,outcome,[14],inactive
same,SSMD,[15],2.47
same,cell count,[15],6720
same,plate-normalised HSF1 focus index,[15],1.13 (inactive)
same,viability,"[16]; at 0.000305 µM, OCI-C5x cells, with rucaparib 10 µM, 100% = cells with rucaparib alone",112% (inactive) and 107% (inactive)
same,viability,"[16]; at 0.000305 µM, OCI-C5x cells, without rucaparib",107% (inactive) and 98.4% (active)
same,viability,"[16]; at 0.000305 µM, OCI-P5x cells, with rucaparib 20 µM, 100% = cells with rucaparib alone",97.9% (active) and 85.2% (active)
same,viability,"[16]; at 0.000305 µM, OCI-P5x cells, without rucaparib",98.1% (active) and 85.5% (active)
same,viability,"[16]; at 0.00122 µM, OCI-C5x cells, with rucaparib 10 µM, 100% = cells with rucaparib alone",109% (inactive) and 103% (inactive)
same,viability,"[16]; at 0.00122 µM, OCI-C5x cells, without rucaparib",106% (inactive) and 98.3% (active)
same,viability,"[16]; at 0.00122 µM, OCI-P5x cells, with rucaparib 20 µM, 100% = cells with rucaparib alone",95.4% (active) and 92.7% (active)
same,viability,"[16]; at 0.00122 µM, OCI-P5x cells, without rucaparib",96.8% (active) and 89.4% (active)
same,viability,"[16]; at 0.00488 µM, OCI-C5x cells, with rucaparib 10 µM, 100% = cells with rucaparib alone",113% (inactive) and 114% (inactive)
same,viability,"[16]; at 0.00488 µM, OCI-C5x cells, without rucaparib",108% (inactive) and 102% (inactive)
same,viability,"[16]; at 0.00488 µM, OCI-P5x cells, with rucaparib 20 µM, 100% = cells with rucaparib alone",92.2% (active) and 93.1% (active)
same,viability,"[16]; at 0.00488 µM, OCI-P5x cells, without rucaparib",99.4% (active) and 94.5% (active)
same,viability,"[16]; at 0.0195 µM, OCI-C5x cells, with rucaparib 10 µM, 100% = cells with rucaparib alone",120% (inactive) and 104% (inactive)
same,viability,"[16]; at 0.0195 µM, OCI-C5x cells, without rucaparib",112% (inactive) and 98.4% (active)
same,viability,"[16]; at 0.0195 µM, OCI-P5x cells, with rucaparib 20 µM, 100% = cells with rucaparib alone",94.9% (active) and 104% (inactive)
same,viability,"[16]; at 0.0195 µM, OCI-P5x cells, without rucaparib",95% (active) and 94.1% (active)
same,viability,"[16]; at 0.0781 µM, OCI-C5x cells, with rucaparib 10 µM, 100% = cells with rucaparib alone",123% (inactive) and 97.7% (active)
same,viability,"[16]; at 0.0781 µM, OCI-C5x cells, without rucaparib",115% (inactive) and 101% (inactive)
same,viability,"[16]; at 0.0781 µM, OCI-P5x cells, with rucaparib 20 µM, 100% = cells with rucaparib alone",95% (active) and 100% (inactive)
same,viability,"[16]; at 0.0781 µM, OCI-P5x cells, without rucaparib",96.1% (active) and 97.9% (active)
same,viability,"[16]; at 0.313 µM, OCI-C5x cells, with rucaparib 10 µM, 100% = cells with rucaparib alone",120% (inactive) and 104% (inactive)
same,viability,"[16]; at 0.313 µM, OCI-C5x cells, without rucaparib",110% (inactive) and 103% (inactive)
same,viability,"[16]; at 0.313 µM, OCI-P5x cells, with rucaparib 20 µM, 100% = cells with rucaparib alone",100% (inactive) and 103% (inactive)
same,viability,"[16]; at 0.313 µM, OCI-P5x cells, without rucaparib",96.2% (active) and 101% (inactive)
same,viability,"[16]; at 1.25 µM, OCI-C5x cells, with rucaparib 10 µM, 100% = cells with rucaparib alone",118% (inactive) and 105% (inactive)
same,viability,"[16]; at 1.25 µM, OCI-C5x cells, without rucaparib",115% (inactive) and 106% (inactive)
same,viability,"[16]; at 1.25 µM, OCI-P5x cells, with rucaparib 20 µM, 100% = cells with rucaparib alone",95.6% (active) and 99.9% (active)
same,viability,"[16]; at 1.25 µM, OCI-P5x cells, without rucaparib",95.1% (active) and 100% (inactive)
same,viability,"[16]; at 5 µM, OCI-C5x cells, with rucaparib 10 µM, 100% = cells with rucaparib alone",133% (inactive) and 131% (inactive)
same,viability,"[16]; at 5 µM, OCI-C5x cells, without rucaparib",124% (inactive) and 134% (inactive)
same,viability,"[16]; at 5 µM, OCI-P5x cells, with rucaparib 20 µM, 100% = cells with rucaparib alone",84.6% (active) and 98.4% (active)
same,viability,"[16]; at 5 µM, OCI-P5x cells, without rucaparib",89.8% (active) and 103% (inactive)
same,remaining NAD,[5],10 nM (inactive)
same,z-score,[17],-1.09 (inactive) and -0.785 (inactive)
